{
  "source": "PubChem BioAssay (Tox21)",
  "note": "Inconclusive results are not listed. A call without a number means that no potency is given here. A number with no mark means an inactive call. The source made the active and inactive calls. Calls follow the shape of the dose curve; as a rule, active = well fitted cell-killing curve with a large enough effect in the repeat runs; inconclusive = weak or mixed curves; inactive = no such curve, though single readings can be large or run the other way.",
  "data": [
    {"assay": "qHTS assay to identify small molecule agonists of the peroxisome proliferator-activated receptor delta (PPARd) signaling pathway - cell viability counter screen (AID 743211); also: nearly all actives have a fitted effect of over 55% in size", "conditions": "PPARd-bla HEK293H viability, CellTiter-Glo luminescence, 17 h; series mostly up to 62.6 µM", "from_the_text": "U.S. Tox21 Program National Center for Advancing Translational Sciences [NCATS] NIH Chemical Genomics Center [NCGC] U.S. Environmental Protection Agency [EPA] National Institutes of Environmental Health Sciences [NIEHS] National Toxicology Program [NTP] U.S. Food and Drug Administration [FDA] Tox21 Assay Overview: The peroxisome proliferator-activated receptors (PPARs) are lipid-activated transcription factors of the nuclear receptor superfamily with three distinct subtypes namely PPAR alpha, PPAR delta (PPARd) and PPAR gamma. All these subtypes heterodimerizes with Retinoid X receptor (RXR) and have different physiological functions. […] To identify the compounds that activate PPAR-delta signaling, GeneBLAzer PPAR delta UAS-bla HEK293H cell line (Invitrogen, Carlsbad, CA, USA) containing a beta-lactamase reporter gene under the control of an Upstream Activator Sequence (UAS) was used to screen the Tox21 compound library. The cytotoxicity of the Tox21 compound library against the PPARd-bla cell line was tested in parallel by measuring the cell viability using CellTiter-Glo assay (Promega, Madison, WI) in the same wells.\nTox21 Assay Protocol Summary: PPARd-bla cells were dispensed at 3000 cells/6uL/well in 1536-well black wall/clear bottom plates using a Multidrop Combi (Thermo Fisher Scientific, Waltham, MA) dispenser. After the assay plates were incubated at 37 C and 5% CO2 for 5 h, 23 nL of compounds dissolved in DMSO, positive controls or DMSO only was transferred to the assay plate by a Pintool station (Kalypsys, San Diego, CA). The assay plates were incubated at 37C for 17 h. After 1 uL of LiveBLAzerTM B/G FRET substrate was added using a Bioraptr Flying Reagent Dispenser (FRD) workstation (Beckman Coulter, Indianapolis, IN, USA), the plates were incubated at room temperature for 2 h, and fluorescence intensity was measured by an Envision plate reader (PerkinElmer, Shelton, CT). For cell viability readout that measures cytotoxicity, 3 ul/well of CellTiter-Glo reagent was added into the assay plates using a Bioraptr FRD. After 30 min incubation at room temperature, the luminescence intensity in the plates was measured using a ViewLux plate reader (PerkinElmer).", "values": [
      {"smiles": "N#CCN(CC#N)CCN(CC#N)CC#N", "Potency": "inactive"},
      {"smiles": "CSc1nc(NC2CC2)nc(NC(C)(C)C)n1", "Potency": "inactive"},
      {"smiles": "Nc1ccc2cc(S(=O)(=O)O)ccc2c1", "Potency": "inactive"},
      {"smiles": "CC(C)(C)C(=O)/C=C/c1ccc(Cl)cc1", "Potency": "inactive"},
      {"smiles": "CCCC(=O)O[C@]1(C(=O)CCl)[C@@H](C)C[C@H]2[C@@H]3CCC4=CC(=O)C=C[C@]4(C)[C@@]3(F)C(=O)C[C@@]21C", "Potency": "inactive"},
      {"smiles": "CN1[C@@H]2CC[C@H]1CC(NC(=O)n1c(=O)[nH]c3ccccc31)C2", "note": "(stereo not given in full)", "Potency": "inactive"},
      {"smiles": "NC(=S)Nc1cccc2ccccc12", "activity change, negative = cytotoxicity": "-1.16% [at 5.95 µM]"},
      {"smiles": "CCOC(=O)Nc1ccc2c(c1)N(C(=O)CCN1CCOCC1)c1ccccc1S2", "Potency": "inactive"},
      {"smiles": "CCCCCCOC(=O)CC(CC(=O)OCCCCCC)(OC(=O)CCC)C(=O)OCCCCCC", "Potency": "inactive"},
      {"smiles": "O=S(=O)(O)c1ccccc1O", "Potency": "inactive"},
      {"smiles": "C=CCSCC1Nc2cc(Cl)c(S(N)(=O)=O)cc2S(=O)(=O)N1", "note": "(stereo not given)", "Potency": "inactive"},
      {"smiles": "CC/C=C\\CCCCO", "Potency": "inactive"},
      {"smiles": "O=C(O)C(O)[C@H](O)[C@@H](O)[C@H](O)[C@H](O)CO", "note": "(stereo not given in full)", "Potency": "inactive"},
      {"smiles": "CC(C)COC(=O)C(C)C", "Potency": "inactive"},
      {"smiles": "CC(C)COC(=O)c1ccccc1O", "Potency": "inactive"},
      {"smiles": "CC(=O)NC(Cc1ccccc1)C(=O)O", "note": "(stereo not given)", "Potency": "inactive"},
      {"smiles": "CN(C)CCOC(c1ccc(Cl)cc1)c1ccccn1", "note": "(stereo not given)", "Potency": "inactive"},
      {"smiles": "C/C=C1\\C(=O)C[C@H]2[C@@H]3CCC4=CC(=O)CC[C@]4(C)[C@H]3CC[C@]12C", "Potency": "inactive"},
      {"smiles": "O=c1[nH]c(=O)n([C@H]2O[C@H](CO)[C@@H](O)[C@@H]2O)cc1/C=C\\Br", "Potency": "inactive"},
      {"smiles": "C=CCn1c(=O)n([C@@H]2O[C@H](CO)[C@@H](O)[C@H]2O)c2nc(N)[nH]c(=O)c21", "Potency": "inactive"},
      {"smiles": "Cc1ccccc1C(=O)O", "Potency": "inactive"},
      {"smiles": "CO[Si](OC)(OC)OC", "Potency": "inactive"},
      {"smiles": "CCCCCCCCCCC1CO1", "note": "(stereo not given)", "Potency": "inactive"},
      {"smiles": "c1ccc(SCCSc2ccccc2)cc1", "Potency": "inactive"},
      {"smiles": "Cc1nc(-c2ccc(OCC(C)C)c(C#N)c2)sc1C(=O)O", "Potency": "inactive"},
      {"smiles": "CCCCCCCCCCCl", "Potency": "inactive"},
      {"smiles": "CC(C)(C)OC(=O)N1C[C@@H](F)C[C@H]1C(=O)O", "Potency": "inactive"},
      {"smiles": "Cc1ccc(N)cc1[N+](=O)[O-]", "Potency": "inactive"},
      {"smiles": "Nc1nc(F)nc2c1ncn2[C@@H]1O[C@H](CO)[C@@H](O)[C@@H]1O", "Potency": "inactive"},
      {"smiles": "NS(=O)(=O)c1cc2c(cc1C(F)(F)F)NC(Cc1ccccc1)NS2(=O)=O", "note": "(stereo not given)", "Potency": "inactive"},
      {"smiles": "CC/C=C\\C#N", "Potency": "inactive"},
      {"smiles": "CC(C)(C)CC(C)(C)N", "Potency": "inactive"},
      {"smiles": "CC(=O)c1ccc(C)cc1", "Potency": "inactive"},
      {"smiles": "CC(C)CCOC(=O)CC(C)C", "Potency": "inactive"},
      {"smiles": "CO[Si](CCCNCCC[Si](OC)(OC)OC)(OC)OC", "Potency": "inactive"},
      {"smiles": "OCCCCCCO", "Potency": "inactive"},
      {"smiles": "C=CC(=O)N1CCOCC1", "Potency": "inactive"},
      {"smiles": "C#CC(O)CCCCC", "note": "(stereo not given)", "Potency": "inactive"},
      {"smiles": "O=C(O)/C=C/c1ccc(Cn2ccnc2)cc1", "Potency": "inactive"},
      {"smiles": "NS(=O)(=O)c1cc2c(cc1Cl)NC(CSCc1ccccc1)=NS2(=O)=O", "Potency": "inactive"}
    ]}
  ]
}
